Sampled rows, rich in hits. Any-hit rate of the full collection: about 1.7%.
LYPLA2 counter: blocks human lysophospholipase 2, a PME1 counter-screen. recombinant LYPLA2, FP-Rh probe fluorescence polarization. inhibition, % at 5.9 µM. 320,000 compounds, 0.38% hits. AID 2177;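 active means inhibition above the screen-wide mean plus 3 SD, limit set per campaign, cut at about 26% in these data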;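 further: 0% = LYPLA2 with DMSO and 100% = wells lacking LYPLA2 enzyme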
Target sequence (O95372 whole entry, looked up): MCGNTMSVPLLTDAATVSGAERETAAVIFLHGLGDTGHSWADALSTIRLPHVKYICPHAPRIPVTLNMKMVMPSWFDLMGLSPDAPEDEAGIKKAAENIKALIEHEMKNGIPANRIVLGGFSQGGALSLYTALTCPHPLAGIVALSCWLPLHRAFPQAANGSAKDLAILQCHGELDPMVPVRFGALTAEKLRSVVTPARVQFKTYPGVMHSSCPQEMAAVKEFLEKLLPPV
Hck Nef HTS: human Hck-Nef kinase inhibition. AID 463187. inhibition, % at 20 µM. Recombinant Hck-YEEI plus Nef, Z-Lyte FRET kinase assay. 220,000 compounds, 0.68% hits;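 active means Hck-Nef kinase inhibition above about 50%, limit read from the data; inactive means inhibition below that limit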;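 further: 0% = DMSO with Hck plus Nef and 100% = Hck alone without Nef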
PREPL inh: inhibits the human prolyl oligopeptidase-like enzyme; Q4J6C6; recombinant PREPL, fluorescence polarization activity-based probe; inhibition, % at 5.96 µM; 320,000 compounds, 0.68% hits; in the data active means inhibition above about 43%;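 further: 0% = enzyme with DMSO and 100% = wells lacking enzyme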
LYPLA1 counter: LYPLA1 (human) inhibition in PME1 counter-screen. 320,000 compounds, 0.16% hits. AID 2174. O75608. inhibition, % at 5.9 µM. recombinant LYPLA1, FP-Rh probe fluorescence polarization;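 active means inhibition above the mean of all tested compounds plus 3 SD, set per campaign, cut at about 14% in these data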;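 further: inhibitors block serine hydrolase probe labeling of LYPLA1 so polarization falls; 0% = enzyme with DMSO and 100% = wells lacking LYPLA1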
Target sequence (O75608 whole entry, looked up): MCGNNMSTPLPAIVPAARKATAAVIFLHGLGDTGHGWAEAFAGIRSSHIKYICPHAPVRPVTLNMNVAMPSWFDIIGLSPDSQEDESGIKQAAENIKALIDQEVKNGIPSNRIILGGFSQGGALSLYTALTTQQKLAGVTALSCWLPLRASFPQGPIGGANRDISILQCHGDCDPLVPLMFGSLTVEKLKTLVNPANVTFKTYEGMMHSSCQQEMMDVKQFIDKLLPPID
Rin1 Abl inh: blocks binding of human Rin1 to Abl; P00519+Q13671; TR-FRET Rin1/Abl binding, biochemical; inhibition, % at 7.35 µM; 360,000 compounds, 0.4% hits; AID 588664; in the data active means inhibition above about 5%, passing the limit was not always enough
p97 inhibitor: blocks human p97 ATPase activity. AID 1481. P55072. inhibition, % at 8 µM. recombinant p97 ATPase, Kinase-Glo ATP luminescence, 3 h. 220,000 compounds, 0.42% hits; in the data active means inhibition above about 15%;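 further: 0% = DMSO vehicle and 100% = wells lacking enzyme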
Hck-Nef confirm: Hck-Nef kinase inhibition, confirmation; AID 463188; shares compounds with Hck Nef HTS; 1,300 compounds, 28% hits; calls only at 10 µM; Recombinant Hck-YEEI:Nef, Z-Lyte FRET kinase assay;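 active means average inhibition of at least 50%, with Z-scores no higher than 3 in both the phospho-tyrosine peptide and fluorescence counterscreens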
Rin1 Abl conf: confirmation of inhibitors of human Rin1-Abl interaction. inhibition, % at 7.35 µM. shares compounds with Rin1 Abl inh. TR-FRET Rin1-Abl binding, purified proteins. AID 602124. 1,300 compounds, 49% hits
GFP quencher: GFP fluorescence interference artifact; shares compounds with Rin1 Abl inh; inhibitors/quenchers counterscreen; inhibition, % at 6.75 µM; 1,300 compounds, 8.5% hits; AID 602125;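 further: ABL1-eGFP fusion protein alone without its partner RIN1-SBP; 0% = protein with vehicle and 100% = wells lacking protein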
GFP quench DR: quenches GFP in dose response, Rin1-Abl counter-screen. shares compounds with Rin1 Abl inh. GFP fluorescence interference/quenching counterscreen. IC50, µM. 230 tested, under 10 active; call rule not given here;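 further: ABL1-eGFP fusion protein alone without its RIN1 binding partner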
Starred values were filed as active, the others as inactive; i = inactive; x = no result shown; + = active, no number; ! = repeats disagree. Unless noted, no stated cut-off is given here; in the data, active means inhibition above about 6.5%; inactive means the rest.

SMILES	LYPLA2 counter	Hck Nef HTS	PREPL inh	LYPLA1 counter	Rin1 Abl inh	p97 inhibitor	Rin1 Abl conf	GFP quencher	others
CC(=O)OC1CC[C@]2(C#N)[C@H]3CC[C@]4(C)[C@H](C5C=CC(=O)O5)CCC4(O)C3CCC2(O)C1 (some centres undefined)	2.1	x	-9.9	-1.8	2.1	x	x	x
O=C1NCN(c2ccccc2)C12CCN(C(c1cccs1)c1nnnn1Cc1ccccc1)CC2 (centres undefined)	x	x	x	x	2.9	x	x	x
Fc1ccccc1CCNCc1ccccc1	5.2	3.4	-7.3	1.4	8.8*	2.7	1.0	-0.6
NCCc1cc(O)c(O)cc1O	x	x	x	x	38.8*	x	40.5*	8.7*
COCCCn1c(N)c(C(=O)NCCC(C)C)c2nc3ccccc3nc21	-8.9	50.2*	18.1	-6.0	22.0*	-5.2	1.5	-0.6	Hck-Nef confirm=i
Cn1c(O)c(/C=N/N2CCOCC2)c(=O)n(C)c1=S	9.1	17.7	13.0	5.9	0.3	7.9	x	x
CC=C(CC)C1(CC)C(=O)NC(=S)NC1=O	x	x	x	x	2.2	x	x	x
Nc1ncnc2c1ccn2[C@@H]1O[C@H](CO)[C@@H](O)[C@H]1O	5.7	x	-1.6	3.5	1.8	x	x	x
COc1ccc(C(c2nnnn2-c2ccc3c(c2)OCCO3)N2CCC(n3c(=O)[nH]c4ccccc43)CC2)cc1 (centres undefined)	x	x	x	x	6.9	x	x	x
O=c1[nH]c2ccccc2n1C1CCN(C(c2ccnc3ccccc23)c2nnnn2-c2ccc3c(c2)OCCO3)CC1 (centres undefined)	x	x	x	x	44.8*	x	32.2*	-0.4	GFP quench DR=>67.5
COC(=O)C12OCC34C(CC5C(C)=C(O)C(=O)CC5(C)C3C(O)C1O)OC(=O)C(OC(=O)/C=C(\C)C(C)C)C24 (centres undefined)	x	x	x	x	3.0	x	x	x
COc1cccc(NC2=NCCCS2)c1	3.7	x	-10.7	1.4	-0.5	x	x	x
CCOC(=O)c1ccc(NC(=O)NC2CC3CCC(C2)N3)cc1 (centres undefined)	22.7	25.5	0.4	3.1	18.4*	6.0	25.9*	0.0	GFP quench DR=>67.5
Oc1ccccc1/C=N/NP(=S)(c1ccccc1)c1ccccc1	-11.8	-21.2	-18.5	-9.3	0.8	-6.0	x	x
COc1ccc2nc(NC(=O)CCc3nc(C4=CCN(C)CC4)no3)sc2c1	3.9	2.8	13.3	0.4	75.2*	-0.4	80.0*	-0.8	GFP quench DR=>67.5
CCOC(=O)c1c(NC(=O)c2c(N)n(CCCOC)c3nc4ccccc4nc23)sc2c1CCCC2	1.4	0.3	3.0	6.4	-2.3	-3.5	x	x
C=C1[C@H]2CC[C@H]3[C@]4(C)C[C@H](O[C@H]5O[C@H](CO)[C@@H](OS(=O)(=O)O)[C@H](OS(=O)(=O)O)[C@H]5OC(=O)CC(C)C)C[C@@H](C(=O)O)[C@H]4CC[C@]3(C2)[C@H]1O	2.5	x	-6.3	3.4	-4.6	x	x	x
CCc1nnc(NC(=O)CCc2nc(C3=CCN(C)CC3)no2)s1	5.9	-3.1	4.2	3.3	63.1*	0.0	62.2*	2.2	GFP quench DR=>67.5
COc1nc2ccccc2nc1N1CCN(C)CC1	x	x	x	x	2.0	x	x	x
Cc1cc(C(=O)O)c(C)n1C1CC1	1.2	8.6	-9.5	1.1	0.6	1.0	x	x
COc1ccc(-n2nnnc2C(CCSC)N2CCC(n3c(=O)[nH]c4ccccc43)CC2)cc1 (centres undefined)	x	x	x	x	12.6*	x	8.2*	-1.4
CCCCCc1cc(O)c2c3c(c(=O)oc2c1)CN(C)CC3	-4.1	25.1	0.1	-4.7	8.0*	-7.4	-4.0	-1.2
NC(=S)c1cn(C2OC(CO)C(O)C2O)c2ncnc(N)c12 (centres undefined)	-5.0	95.3*	0.5	0.1	1.2	3.3	x	x	Hck-Nef confirm=+
CCOCCCn1c(N)c(C(=O)Nc2sc3c(c2C(=O)OC)CCCC3)c2nc3ccccc3nc21	-1.4	3.1	-4.3	-1.0	22.1*	8.4	-0.4	-0.8
Cc1nc2nc(C)n(CCN3CCOCC3)c(=O)c2c(-c2cccc([N+](=O)[O-])c2)c1C(=O)CCCCCCCCCCN1CCC(c2ccccc2)(c2ccccc2)CC1	x	x	x	x	61.3*	x	68.7*	0.6	GFP quench DR=>67.5
SMILES	LYPLA2 counter	Hck Nef HTS	PREPL inh	LYPLA1 counter	Rin1 Abl inh	p97 inhibitor	Rin1 Abl conf	GFP quencher	others
C=CCN1CCc2cccc3c2[C@H]1Cc1ccc(O)c(O)c1-3	-6.1	x	15.0	-5.6	8.5*	x	7.1*	11.2*
O=C(NC1CCCCC1)Oc1cc2oc(=O)sc2cc1Cl	0.3	8.6	0.6	4.3	6.3*	-8.6	-1.0	-1.8
Oc1ccc2c3c1O[C@H]1[C@@H](O)CC[C@@]4(O)[C@@H](C2)N(CC2CCC2)CC[C@]314	6.7	x	-11.9	1.6	11.2*!	x	-1.6	-1.5
COc1ccc(C(=O)C2CCCN(Cc3cnc(C)s3)C2)c(OC)c1 (centres undefined)	-0.2	11.0	-12.0	0.7	9.9*	7.2	-1.1	0.4
O=C(C[N+]12CCC(CC1)C(C(O)(c1ccccc1)c1ccccc1)C2)c1ccc(Br)cc1 (centres undefined)	3.9	18.2	-15.4	2.5	-2.2	8.9	x	x
O=C1NC(=S)NC(=O)C1=Cc1ccc2c(c1)CCN2CCCCl	-4.8	79.0*	19.1	-4.7	-1.0	17.9*	x	x	Hck-Nef confirm=+
C[C@]12CCC3C(C(=O)C[C@H]4C[C@@H](O)CC[C@]34C)C1CCC2=O (some centres undefined)	x	x	8.9	x	21.0*	x	20.5*	-1.3	GFP quench DR=>67.5
C=CCN1CC[C@]23c4c5ccc(O)c4OC2[C@H](O)CC[C@@]3(O)[C@H]1C5 (some centres undefined)	x	x	3.8	x	-2.0	x	x	x
Cc1ccc(Cn2ccccc2=N)cc1	x	x	x	x	2.7	x	x	x
O=[N+]([O-])c1c2ccccc2cc2ccccc12	-11.2	x	3.2	-7.2	-1.2	x	x	x
Fc1ccc(CNCCc2ccccc2F)cc1	1.1	5.8	-17.8	-0.6	0.6	3.7	x	x
O=C(O)CCCCC1SCC2NC(=O)NC21 (centres undefined)	1.4	-3.2	5.9	-1.1	85.9*	-0.6	91.6*	-0.4	GFP quench DR=>67.5
COc1cc2c(ccc3cc(OC)c(OC)c(O)c32)cc1O	8.7	67.4*	20.3	0.6	20.5*	x	17.0*	5.9	GFP quench DR=>67.5
O=C1NC2NC(=O)N([N+](=O)[O-])C2N1 (centres undefined)	4.0	-2.6	-11.7	2.2	8.7*	-5.6	8.6*	-0.4
Oc1ccc(/C=N/NP(=S)(c2ccccc2)c2ccccc2)c(O)c1O	-5.0	1.1	23.5	-8.8	16.3*	0.9	9.0*	5.3
C[C@]12CCC3[C@@H](CC[C@H]4C[C@@H](O)CC[C@]34C)C1CCC2=O (some centres undefined)	2.7	x	7.2	2.6	2.4	x	x	x
O=c1c2cc([N+](=O)[O-])ccc2nc(CN2CCOCC2)n1-c1ccccc1F	x	0.5	x	x	x	6.1	x	x
C=CCN1CC[C@]23c4c5ccc(O)c4O[C@H]2C(=O)CC[C@@]3(O)[C@H]1C5	-0.5	22.1	5.7	-0.9	0.7	9.7	x	x

Source: PubChem (several laboratories)
